These results are taken from PubChem BioAssay (Tox21).

The nature of assay [1]: qHTS assay to test for compound auto fluorescence at 535 nm (green) in HEK293 cells (AID 720680).
The nature of assay [2]: qHTS assay to test for compound auto fluorescence at 460 nm (blue) in HEK293 cell free culture (AID 720681). Summed up:
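Test compounds were pinned into cell-free culture medium (DMEM with 10% FBS) and fluorescence was read directly at Ex/Em 405/460 nm. Signals were expressed as fluorescence equivalents of triamterene, with DMSO vehicle as control.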
For orientation: qHTS replaces the single test concentration by a dilution series.

Assay [3] can be described thus: qHTS assay to test for compound auto fluorescence at 535 nm (green) in HEK293 cell free culture (AID 720682). The method, boiled down:
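No cells present: wells hold DMEM supplemented with 10% FBS, into which compound or vehicle is pinned. Green emission is then recorded (485 nm excitation, 535 nm emission) and scaled to fluorescein.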

Assay [4] in a line: qHTS assay to test for compound auto fluorescence at 590 nm (red) in HEK293 cell free culture (AID 720683). Summed up:
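Tox21 10K library compounds were pinned into cell-free DMEM with 10% FBS and fluorescence was read at excitation 540 nm. Activity is expressed as Rose Bengal sodium equivalency.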

Assay [5] in a line: qHTS assay to test for compound auto fluorescence at 460 nm (blue) in HepG2 cell free culture (AID 720685). Summed up: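 Compound (23 nL) or DMSO pinned into cell-free MEM with 10% FBS; blue fluorescence read at 405/460 nm excitation/emission, expressed as auto-fluorescence equivalency to triamterene.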
Assay [6] can be described thus: qHTS assay to test for compound auto fluorescence at 460 nm (blue) in HepG2 cells (AID 720687). The method, boiled down: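 Cells (2,000/well in MEM with 10% FBS) attached overnight at 37 C, then were exposed to compound or DMSO for 1 hr at 37 C, 5% CO2. Fluorescence read at Ex/Em 405/460 nm, expressed as triamterene-equivalent signal.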
Assay [7] addresses Glucocorticoid receptor (Homo sapiens) (UniProt P04150). The experiment in a line: qHTS assay to identify small molecule agonists of the glucocorticoid receptor (GR) signaling pathway (AID 720691; active = well fitted activation curve with a large enough effect in the signal ratio in the repeat runs, not every such curve was filed as active; the % refers to the signal ratio; also: potency is read from the fitted curve at half-maximal effect). Summed up:
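Beta-lactamase reporter activity, read as fluorescence intensity, was measured in GR-bla HeLa cells exposed to compounds for 18 h at 37 C and then loaded with LiveBLAzer B/G FRET substrate for 2 h at room temperature.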

The nature of assay [8]: qHTS assay for identifying genotoxic compounds that show differential cytotoxicity against isogenic chicken DT40 cell lines with known DNA damage response pathways - wild type cell line (AID 743012). Also: nearly all actives have a fitted effect of over 60% in size. Also: potency is read from the fitted curve at half-maximal effect. Summed up:
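Quantitative HTS on parental DT40 cells: 40 h compound treatment at 37 C/5% CO2, with viability then determined by CellTiter-Glo luminescence. Values serve as the DNA repair-proficient reference for differential cytotoxicity.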

Assay [9] can be described thus: qHTS assay for identifying genotoxic compounds that show differential cytotoxicity against isogenic chicken DT40 cell lines with known DNA damage response pathways - Rev3 mutant cell line (AID 743014). Also: nearly all actives have a fitted effect of over 55% in size. Also: potency is read from the fitted curve at half-maximal effect.
Assay [10] in a line: qHTS assay for identifying genotoxic compounds that show differential cytotoxicity against isogenic chicken DT40 cell lines with known DNA damage response pathways - Rad54/Ku70 mutant cell line (AID 743015). Also: nearly all actives have a fitted effect of over 60% in size. Also: potency is read from the fitted curve at half-maximal effect.
Assay [11] can be described thus: qHTS assay to identify small molecule antagonists of the androgen receptor (AR) signaling pathway - cell viability counter screen (AID 743033; also: nearly all actives have a fitted effect of over 45% in size).
Assay [12] in a line: qHTS assay to identify small molecule antagonists of the androgen receptor (AR) signaling pathway using the MDA cell line - cell viability counter screen (AID 743041; also: nearly all actives have a fitted effect of over 45% in size). Summed up: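 Viability counter screen run alongside the AR antagonist reporter: cells seeded 5 h before compound, R1881 added, 16 h incubation at 37C without CO2, fluorescent CellTiter-Fluor signal quantified.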

Assay [13] can be described thus: qHTS assay to test for compound auto fluorescence at 590 nm (red) in HepG2 cell free culture (AID 720684). Summed up: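 Measured in medium alone (MEM containing 10% FBS) following pintool addition of compound; emission at 590 nm with 540 nm excitation, referenced to Rose Bengal sodium.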
Assay [14] in a line: qHTS assay to test for compound auto fluorescence at 535 nm (green) in HepG2 cell free culture (AID 720686).
Assay [15] deals with Glucocorticoid receptor (Homo sapiens) (UniProt P04150). The experiment in a line: qHTS assay to identify small molecule antagonists of the glucocorticoid receptor (GR) signaling pathway (AID 720692; active = well fitted inhibition curve with a large enough effect in the signal ratio in the repeat runs, not every such curve was filed as active; the % refers to the signal ratio). The method, boiled down: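 Fluorescence from cleaved LiveBLAzer B/G FRET substrate reports GRE-driven beta-lactamase in HeLa cells; compounds are tested against 5 nM dexamethasone (final) over 18 h at 37 C, substrate incubation 2 h at room temperature.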

Assay [16] can be described thus: qHTS assay to identify small molecule antagonists of the glucocorticoid receptor (GR) signaling pathway - cell viability counter screen (AID 720693). Also: nearly all actives have a fitted effect of over 55% in size.
In assay [17] the target is Androgen receptor (Homo sapiens) (UniProt P10275). Kind of assay: qHTS assay to identify small molecule antagonists of the androgen receptor (AR) signaling pathway (AID 743035; active = well fitted inhibition curve with a large enough effect in the signal ratio in the repeat runs, not every such curve was filed as active; the % refers to the signal ratio). Summed up: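 Cell line: GeneBLAzer AR-UAS-bla GripTite (HEK293). Stimulus: R1881 added after compound. Exposure: 16 h, 37C, 5% CO2. Readout: LiveBLAzer B/G FRET fluorescence after 2 h at room temperature.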

For assay [18] the target is unchanged. The experiment in a line: qHTS assay to identify small molecule agonists of the androgen receptor (AR) signaling pathway (AID 743036; active = well fitted activation curve with a large enough effect in the signal ratio in the repeat runs, with a control signal flat, not every such curve was filed as active; the % refers to the signal ratio). The method, boiled down:
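Quantitative HTS of the Tox21 10K library in HEK293 cells bearing a stably integrated UAS-controlled beta-lactamase reporter. Compound exposure lasted 16 h at 37C. Reporter activity was detected by FRET substrate fluorescence after 2 h at room temperature.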

Assay [19] has the same target. Kind of assay: qHTS assay to identify small molecule agonists of the androgen receptor (AR) signaling pathway using the MDA cell line (AID 743040; also: nearly all actives have a fitted effect of over 20% in size). Summed up:
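Luminescence from ONE-Glo, read after 30 min at room temperature, reflects MMTV-driven luciferase in MDA-kb2 cells (AR- and GR-responsive). Treatment lasted 16 h at 37C, 0% CO2.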

Assay [20] has the same target. The experiment in a line: qHTS assay to identify small molecule antagonists of the androgen receptor (AR) signaling pathway using the MDA cell line (AID 743042; also: nearly all actives have a fitted effect of over 55% in size). Summed up: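 MDA-kb2 cells (human breast carcinoma, stably carrying an MMTV-luciferase reporter responsive to AR and GR) were plated at 3,000 cells/well and preincubated 5 hr at 37C, then given compound plus R1881 agonist for 16 h. ONE-Glo luminescence was read.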

A number with no mark means an inactive call. Results filed as inconclusive are left out. Active and inactive are the calls of the source. Unless noted, calls follow the shape of the dose curve; as a rule, active = well fitted curve in the direction sought with a large enough effect in the repeat runs; inconclusive = weak or mixed curves; inactive = no such curve, though single readings can be large; an effect the other way counts as inactive or inconclusive.
% is scaled to controls: 0 for no effect and ±100 for the full control effect.

Sequence of Androgen receptor (Homo sapiens) (P10275 whole entry, looked up): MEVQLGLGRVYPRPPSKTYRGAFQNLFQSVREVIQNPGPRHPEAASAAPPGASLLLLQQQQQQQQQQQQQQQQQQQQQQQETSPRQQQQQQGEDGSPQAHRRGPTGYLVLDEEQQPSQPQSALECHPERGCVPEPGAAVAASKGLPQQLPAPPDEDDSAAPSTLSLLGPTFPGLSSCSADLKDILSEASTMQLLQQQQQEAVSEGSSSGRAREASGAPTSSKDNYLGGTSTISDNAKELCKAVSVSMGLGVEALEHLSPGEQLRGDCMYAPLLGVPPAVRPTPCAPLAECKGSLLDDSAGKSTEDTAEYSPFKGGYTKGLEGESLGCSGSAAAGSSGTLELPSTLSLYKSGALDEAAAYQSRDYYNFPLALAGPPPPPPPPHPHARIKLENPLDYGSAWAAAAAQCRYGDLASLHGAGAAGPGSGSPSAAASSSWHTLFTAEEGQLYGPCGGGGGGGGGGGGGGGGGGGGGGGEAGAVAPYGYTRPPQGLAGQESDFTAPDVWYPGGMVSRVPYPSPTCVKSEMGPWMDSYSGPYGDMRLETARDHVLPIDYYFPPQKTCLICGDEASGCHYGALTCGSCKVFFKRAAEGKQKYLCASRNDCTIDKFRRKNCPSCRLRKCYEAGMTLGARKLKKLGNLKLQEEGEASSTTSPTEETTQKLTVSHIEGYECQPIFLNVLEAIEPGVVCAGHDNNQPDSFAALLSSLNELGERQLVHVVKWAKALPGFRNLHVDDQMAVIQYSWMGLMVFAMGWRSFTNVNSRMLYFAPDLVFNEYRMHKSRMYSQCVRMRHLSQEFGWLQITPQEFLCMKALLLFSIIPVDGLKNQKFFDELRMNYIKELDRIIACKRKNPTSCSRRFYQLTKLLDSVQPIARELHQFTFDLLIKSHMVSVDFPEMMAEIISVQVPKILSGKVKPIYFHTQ
Sequence of Glucocorticoid receptor (Homo sapiens) (P04150 whole entry, looked up): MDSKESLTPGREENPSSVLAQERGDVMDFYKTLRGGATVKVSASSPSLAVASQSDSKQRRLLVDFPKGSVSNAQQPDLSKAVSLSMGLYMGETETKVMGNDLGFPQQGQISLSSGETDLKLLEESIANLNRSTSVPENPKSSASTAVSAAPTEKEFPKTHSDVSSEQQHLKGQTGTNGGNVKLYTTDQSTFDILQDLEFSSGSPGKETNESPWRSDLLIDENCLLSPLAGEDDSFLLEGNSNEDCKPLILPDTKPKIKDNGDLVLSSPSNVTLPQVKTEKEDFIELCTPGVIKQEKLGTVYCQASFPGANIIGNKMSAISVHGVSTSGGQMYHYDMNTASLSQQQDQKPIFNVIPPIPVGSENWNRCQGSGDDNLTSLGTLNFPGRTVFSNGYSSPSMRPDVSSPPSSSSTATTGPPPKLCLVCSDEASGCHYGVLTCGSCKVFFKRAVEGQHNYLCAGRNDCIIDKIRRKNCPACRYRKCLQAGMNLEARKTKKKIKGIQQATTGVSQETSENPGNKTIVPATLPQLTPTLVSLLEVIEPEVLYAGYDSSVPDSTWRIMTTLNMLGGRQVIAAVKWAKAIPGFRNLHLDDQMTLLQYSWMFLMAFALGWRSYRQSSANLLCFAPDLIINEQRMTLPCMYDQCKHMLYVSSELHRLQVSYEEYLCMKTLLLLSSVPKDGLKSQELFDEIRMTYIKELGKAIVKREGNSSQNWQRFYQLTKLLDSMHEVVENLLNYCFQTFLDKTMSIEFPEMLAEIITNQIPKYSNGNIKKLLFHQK

Consider `CCCCCCCCC1CCC(=O)O1` (stereo not drawn), for which the compound was called inactive in assay [1], in assay [2], in [3], in assay [4], in [5] and in [6]. In [7], the Potency is 43.6 µM (active). In addition, the Potency result in assay [8], in [9], in [10], in assay [11] and in [12] was “inactive” throughout.
Regarding `CCN1CCc2nc(N)oc2CC1`, the outcome in assay [2], in [3], in assay [4], in assay [13], in assay [5] and in [14] was inactive. Also, the compound was classed as inactive in assay [6], in assay [15] and in assay [16]. In addition, the Potency entry in [7], in assay [8], in [9], in [11] and in [12] was “inactive” each time.
`O=C1c2cccc3c2[C@H](CCC3)CN1[C@@H]1CN2CCC1CC2`: the call in [1], in assay [2], in assay [3], in assay [4], in assay [5] and in assay [14] was inactive. In addition, the result in [6], in [15] and in assay [16] was inactive. The Potency result in [7] is “inactive”. Also, the figures for the Potency in assay [8] and in assay [10] were 11.9 µM (active) and 23.7 µM (active), respectively.
As to `COC(=O)c1ccccc1C(=O)c1ccc(OCCN2CCCCC2)cc1`, the compound was classed as inactive in [1], in assay [2], in assay [3], in [4], in [5] and in [14]. Moreover, the result in assay [6] and in assay [16] was inactive. The results for the Potency in assay [8], in assay [9] and in assay [10] were 1.88 µM (active), 1.06 µM (active) and 2.11 µM (active), respectively. In addition, the Potency entry in assay [11] and in [12] was “inactive” throughout.
Turning to `CCC(C=O)CC`, the call in assay [1], in assay [2], in assay [3], in [4], in assay [5] and in assay [14] was inactive. Also, the call in [6] and in [16] was inactive. In addition, the Potency result in [7], in assay [8], in assay [9], in assay [10], in assay [11] and in assay [12] was “inactive” each time.
Take `CC1=C(C(=O)O)N2C(=O)[C@@H](NC(=O)[C@H](N)c3ccc(O)cc3)[C@H]2SC1`: the fluorescence, % of fluorescein in [1] was 0.159% [at 18.6 µM]. The fluorescence, % of fluorescent control in [2] was 0.558% [at 18.6 µM]; in assay [4] it was -0.034% [at 18.6 µM]; in assay [5], 0.197% [at 18.6 µM]; in assay [6] it was 0.189% [at 18.6 µM]. In addition, in [3], the activity change is 0.0539% [at 18.6 µM]. Moreover, the fluorescence, % of fluorescein control in [14] was 0.179% [at 18.6 µM]. Further, the Potency entry in [7], in [8], in assay [9], in [10], in assay [11] and in assay [12] was “inactive” each time. Besides, the call in assay [15] and in assay [16] was inactive.
On to `O=C(O)Cc1cn(-c2ccccc2)nc1-c1ccc(Cl)cc1`, for which the call in assay [1], in [2], in assay [3], in [4], in assay [5] and in assay [14] was inactive. In addition, the result in assay [6], in assay [15] and in [16] was inactive. Besides, the Potency result in [7], in assay [8], in assay [9], in [11] and in [12] was “inactive” each time.
In the case of `CC(C)=O`, the compound was classed as inactive in assay [1], in [2], in assay [3], in assay [4], in assay [5] and in [14]. In addition, the compound was called inactive in assay [6], in assay [16], in assay [18] and in [19]. Moreover, the Potency result in assay [8], in assay [9], in assay [10], in assay [11], in assay [17] and in assay [20] was “inactive” throughout.
In the case of `Cc1ccsc1/C=C/C1=NCCCN1C`, the fluorescence, % of fluorescein in assay [1] is 0.007% [at 18.6 µM]. Moreover, the fluorescence, % of fluorescent control in [2] is -0.0198% [at 18.6 µM]; in assay [4], -0.0392% [at 18.6 µM]; in assay [5], -0.0937% [at 18.6 µM]; in assay [6] it was 0.164% [at 18.6 µM]. Further, the activity change in assay [3] was 0.0151% [at 18.6 µM]. Moreover, the fluorescence, % of fluorescein control in [14] is -0.205% [at 18.6 µM]. Moreover, the Potency entry in assay [7], in assay [8], in assay [9], in assay [10] and in [11] was “inactive” throughout. The compound was classed as inactive in assay [15].
